Assay results reported in the supplement of paper PMC3334620.
In all, about 33,000 sequences were measured (“E-score (-0.5 to 0.5)”: median about -0.056, highest 2% from about 0.38 on). The full list was thinned out, with the highest values kept by preference.

Target: Stb4 (UniProt P50104)
Experiment: PBM E-score (8-mer binding enrichment) (E-score (-0.5 to 0.5)); higher = stronger / more preferred TF binding
Details: protein concentration: 200 nM; construct: GST-DNA-binding domain
Procedure: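 Universal 'all 10-mer' protein binding microarrays (Agilent AMADID 015681) probed with GST-tagged S. cerevisiae TFs (full-length or DBD) made by in vitro transcription/translation (PURExpress), about 100-200 nM. Bound TF was detected with fluorescent anti-GST. Each ungapped 8-mer (which stands for itself and its reverse complement) is scored by the PBM enrichment score (E-score), a modified Wilcoxon-Mann-Whitney statistic from -0.5 to +0.5, computed with the Universal PBM Analysis Suite. Scale: above 0.35 generally sequence-specific binding.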

Sequence of UniProt P50104 (P50104 whole entry): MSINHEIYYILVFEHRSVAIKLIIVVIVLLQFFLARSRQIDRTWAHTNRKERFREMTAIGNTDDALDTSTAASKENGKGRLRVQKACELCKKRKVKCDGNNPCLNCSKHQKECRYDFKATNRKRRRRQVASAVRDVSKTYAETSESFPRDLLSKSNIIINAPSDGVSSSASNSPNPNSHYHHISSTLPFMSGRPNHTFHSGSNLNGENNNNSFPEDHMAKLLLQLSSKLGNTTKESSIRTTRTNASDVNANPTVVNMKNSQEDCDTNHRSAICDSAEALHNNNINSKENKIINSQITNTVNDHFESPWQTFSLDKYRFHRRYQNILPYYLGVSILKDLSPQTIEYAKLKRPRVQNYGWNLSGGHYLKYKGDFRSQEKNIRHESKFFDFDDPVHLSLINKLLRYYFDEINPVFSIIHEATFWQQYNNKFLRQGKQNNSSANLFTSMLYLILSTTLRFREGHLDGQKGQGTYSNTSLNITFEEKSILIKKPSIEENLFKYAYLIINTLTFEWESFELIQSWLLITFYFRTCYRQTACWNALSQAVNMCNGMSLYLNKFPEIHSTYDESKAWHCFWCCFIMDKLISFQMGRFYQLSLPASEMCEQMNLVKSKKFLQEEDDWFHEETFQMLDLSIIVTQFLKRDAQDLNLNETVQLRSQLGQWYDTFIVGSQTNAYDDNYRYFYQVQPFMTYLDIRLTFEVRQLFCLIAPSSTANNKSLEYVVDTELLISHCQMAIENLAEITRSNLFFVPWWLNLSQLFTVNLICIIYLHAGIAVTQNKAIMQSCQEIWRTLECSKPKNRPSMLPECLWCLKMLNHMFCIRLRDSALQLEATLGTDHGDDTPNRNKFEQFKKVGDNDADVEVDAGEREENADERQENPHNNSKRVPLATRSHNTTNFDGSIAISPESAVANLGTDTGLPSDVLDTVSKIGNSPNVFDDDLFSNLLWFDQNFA

Sequence | PBM E-score
AATCCGGA | 0.363
CGGTAGAG | 0.112
CCCGGAAA | 0.39
AAGCCTAA | -0.0457
GCGAGGCC | -0.243
AGGGCCAT | -0.253
ACTCGTAA | 0.0295
AGTTTGGG | -0.172
TATCGGAA | 0.431
AAGTTCGG | 0.421
CTCCATTA | -0.148
AGGTTCGG | 0.403
CTGAGCTC | -0.172
AGATAAAC | 0.00284
AATGCCGT | 0.277
CAGGTGTA | -0.327
ACCTGGTG | -0.0216
GGACGGCC | -0.028
CGTTCTCC | -0.0997
CTTCCGTC | 0.341
ACCGAGAC | 0.357
ACAAACCC | 0.0864
CGGGCGAA | 0.158
AGGTACCG | 0.254
ATGGGACA | -0.0554

Sequence | PBM E-score
TATCCCCA | -0.185
ACCCGGGT | 0.41
ATGCTGAG | -0.229
CACCGAGC | 0.295
TCCAACCA | -0.117
AATTTCCG | 0.425
GAGTGATC | -0.021
ATATCCGG | 0.424
ACTCGGCT | 0.414
GCTCCGAA | 0.4
AATACCCA | -0.00809
CCGCAAGA | 0.151
GGAGCCGA | 0.379
GCGATCTA | -0.0238
CGCGGGAG | 0.172
AGGTGGGG | -0.0596
GGTCGGCA | 0.353
CGCCACAA | -0.0226
CCCGTACC | 0.245
CAATCCGC | 0.191
ATTATCCA | -0.0958
AACCGAAG | 0.362
AACTGAAA | -0.121
AAAGCCAG | -0.246
CATGCCAA | -0.257

Sequence | PBM E-score
TAATCGGA | 0.324
ATTATCCC | 0.0679
GTCCTCCA | -0.138
CTCCGACC | 0.315
AAACCCGT | -0.00663
CGGATCAA | 0.401
CCGAGACA | 0.372
GGCAAGTA | 0.0793
ACCGAAAC | 0.372
AATCCGGT | 0.246
ACCTCGTA | 0.0536
GAACCCGA | 0.338
GAATCGGA | 0.38
ACAGATTG | -0.0283
ATGTTCGC | -0.118
CTCTCGCA | -0.148
ACCTCGGA | 0.463
ATTAACCG | 0.413
AGCGAAAT | 0.0212
AATCGGCT | 0.344
CCGAGCCA | 0.407
CGAGCCGC | 0.328
GGGATCTA | 0.0821
GGGTCACA | -0.0305
ACTTCGCA | -0.156

Sequence | PBM E-score
GTCCTCGA | -0.228
AAGACTGA | -0.25
CCCGAACC | 0.414
CAAGCGAA | -0.201
TCTCGTAA | 0.00218
ACGAGCGG | 0.0575
AGCTCGAC | -0.0952
AGCATTTC | -0.0674
ACGAGCGC | -0.0806
GCCGAATA | 0.427
TATCCCAA | 0.0571
CCCGCATC | 0.101
CCCGGACG | 0.163
CGCGAACC | 0.166
CGCCTCCC | -0.0433
CACGGCTA | 0.299
ACCAATCT | 0.0037
ACCATATA | -0.114
ACTTCGGG | 0.407
ACTCAGTG | -0.208
ATCCCGAT | 0.342
AGCGGAAT | 0.141
GCCGGATA | 0.409
CGGATCGA | 0.404
ATTCGGCA | 0.438

Sequence | PBM E-score
CAGGCACA | -0.178
ACCGGACA | 0.128
TCGGCACA | 0.441
TAAGAGAA | -0.344
GGTTTTAA | 0.126
ACGGCTAG | 0.12
AATTTCGC | 0.123
CTAGGATA | -0.0673
AGTGACAT | -0.243
CTTCGAGA | -0.257
AAGATCCC | 0.126
AACGCACC | -0.0468
CCCAGACG | -0.17
TAGCCTCA | -0.198
AGTTCCTG | -0.14
ACCTTCGG | 0.404
ATGGTTTG | 0.117
TAGTGAAA | -0.178
CGGGTTTC | 0.277
GTATCCTA | -0.107
GTTCGGGA | 0.453
AAAGCCCT | -0.106
CATCCGCG | 0.285
CCCTCTAA | -0.182
GCGAGGCA | 0.0697

Sequence | PBM E-score
CTGAGGGA | -0.284
GAAGAGGC | -0.016
ACTCTCGC | -0.0541
ATCCGGGC | 0.405
ACATCGGA | 0.346
AATTTGCC | 0.0997
CACGGATC | 0.35
CATTCCGA | 0.449
CTCCGATA | 0.275
GATCGGCA | 0.349
CGTCTCAG | -0.235
ATCTACCA | -0.135
CACCGGAA | 0.412
GTCCCGAC | 0.376
ACCTCGTG | -0.0555
GTGGTCCA | -0.0876
AATTCGGG | 0.39
GCCACGCC | -0.282
AGTATCCG | 0.436
CGGATACC | 0.41
CTAAATCC | 0.205
CTATCCCA | -0.135
CCGGATCA | 0.383
ATGCCGTG | 0.00847
TCCGGAAA | 0.439

Sequence | PBM E-score
TCGGGAAA | 0.443
CCGAGCGG | 0.431
GCTCCGGA | 0.346
ACACCCGG | 0.331
AGAACTTG | -0.161
CCGAGGCA | 0.396
AAGCAGCT | -0.0723
TTCCAGAA | -0.0529
AAGCCGAG | 0.401
ACCGGACT | 0.252
CCCGGGTA | 0.407
AACCGAGT | 0.305
GTAGTCAC | -0.16
AATGGGGC | -0.232
TGAGTGAA | -0.295
AATGCAGC | -0.19
GCAGCCAA | -0.103
AGGAACTC | -0.0879
GTCGGACA | 0.22
CGTAGGGC | -0.195
GGGAACGA | 0.0562
ACCATCCC | 0.0842
CTGAACTC | -0.175
GACCTGTA | -0.0511
ATATTCCC | 0.32

Sequence | PBM E-score
TCTTGCAA | 0.0931
AACCGGAT | 0.383
ATGTTCGA | -0.112
ATGATCCG | 0.397
AAAGGGTC | -0.0434
GACCTGGA | -0.196
TCGGCAAA | 0.41
ATTCGGAC | 0.373
ACGATCCG | 0.399
AATATCCA | 0.0783
GATCCGGA | 0.421
AGCTGGAT | -0.0862
AGTTAAAA | 0.045
AGGGCCGA | 0.232
AAACCCGC | 0.246
AGTCGGCC | 0.168
CTCGGAAA | 0.479
CAGCCGGG | 0.237
GCGGTAAA | 0.188
AGGTCCGA | 0.304
ATTTCCGA | 0.47
GATCCGTA | 0.351
CCGCCGAC | 0.217
ATCTATAC | 0.0424
ACACCCGC | 0.164

Sequence | PBM E-score
CTCTCGTC | -0.0633
GCTTGAGA | -0.312
GATGCCAC | -0.0531
CTTACCGC | 0.119
CACTCGGG | 0.371
AAGTGCAG | -0.212
GCCGAAAC | 0.397
TAGAGATA | -0.0379
AGATCAGC | 0.0618
ACGGGTCA | 0.0265
CCCCGAGA | 0.326
CCAGTGCA | -0.303
ATATTCGG | 0.399
AAGATGTG | -0.156
CAGTTCGC | -0.194
ATCTATTA | 0.0372
ACGGAAGC | 0.337
ACGAACAA | 0.079
AGTCCCGA | 0.389
CAGTCCCC | -0.362
CTCTGCCC | -0.215
AAATGCGC | -0.041
